Measured values: PubChem BioAssay (Tox21)
Values without a mark were called inactive. Inconclusive results are not listed. Entries that show only a call come without a potency. Activity calls are given as the source filed them. The call rests on the fitted dose curve; in most records, active means well fitted curve in the direction sought with a large enough effect in the repeat runs; inconclusive means weak or mixed curves; inactive means no such curve, though single readings can be large; an effect the other way counts as inactive or inconclusive.

Test: qHTS assay for small molecule disruptors of the mitochondrial membrane potential (AID 720635); further: potency means the concentration at half of the fitted maximal effect
Settings: HepG2 mitochondrial membrane potential, Mito-MPS dye ratio; series mostly up to 83.2 µM
Outline: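 HepG2 cells exposed to compound 1 hr at 37C, then Mito-MPS dye 30 min. Ratio read of aggregate (540/590 nm) versus monomer (490/535 nm) fluorescence.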

| SMILES | Potency |
| --- | --- |
| CN(C)CC[C@@H](c1ccc(Br)cc1)c1ccccn1 | inactive |
| Cc1occc1S | inactive |
| CC(C)CCCCCCOC(=O)c1ccc(C(=O)OCCCCCCC(C)C)c(C(=O)OCCCCCCC(C)C)c1 | inactive |
| O=c1[nH]cnc2ccccc12 | inactive |
| CCN(CC)CCOc1ccc2c(c1)C(=O)c1cc(OCCN(CC)CC)ccc1-2 | inactive |
| CCCCCCCCCCCCC(=O)O | inactive |
| Oc1ccc(Cc2ccccc2)cc1 | 14.2 µM (active) |
| NC1CCN(c2nc3c(cc2F)c(=O)c(C(=O)O)cn3-c2ccc(F)cc2F)C1 (configuration not stated) | inactive |
| CCN1CCC[C@H]1CNC(=O)c1c(OC)ccc(Br)c1OC | inactive |
| Cc1cccc(Oc2ccccc2)c1 | inactive |
| O=C(O)[C@@H]1[C@H]2C[C@H]3c4[nH]c5ccccc5c4CCN3C[C@@H]2CC[C@@H]1O | 11.4 µM (active) |
| O=c1c2ccccc2nnn1CCl | inactive |
| O=C(NN1CCCC1)NS(=O)(=O)c1ccc(Cl)cc1 | inactive |
| C[C@@H](C1=C(CCN(C)C)Cc2ccccc21)c1ccccn1 | inactive |
| CC(C)(C)c1ccc(OCC2CO2)cc1 (configuration not stated) | inactive |
| COc1cc(C(C)(C)C)c(O)c(C(C)(C)C)c1 | 27.3 µM (active) |
| Cc1ccccn1 | inactive |
| CCOc1ccc(NC(=O)CC(C)=O)cc1 | inactive |
| N#CCCNCCC#N | inactive |
| CCCOc1ccc2nc(NC(=O)OC)[nH]c2c1 | inactive |
| O=C1c2cccc(O)c2C(=O)c2c(O)cc(CO)cc21 | 0.864 µM (active) |
| CC(=O)SCc1ccco1 | inactive |
| Cc1ccccc1N=Nc1ccc(N=Nc2c(O)ccc3ccccc23)c(C)c1 | inactive |
| CCN(CC)C(C)CN1c2ccccc2Sc2ccccc21 (configuration not stated) | inactive |
| Cc1ccc(C(=O)C(C)CN2CCCCC2)cc1 (configuration not stated) | inactive |
| O=C(O)Cn1c(C(=O)Nc2nc(-c3ccccc3Cl)cs2)cc2ccccc21 | 26.6 µM (active) |

Test: qHTS assay to test for compound auto fluorescence at 590 nm (red) in HepG2 cells (AID 720674)
Settings: HepG2 autofluorescence, red 540/590 nm, 1 h; series mostly up to 91.3 µM
Outline: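 Seeding: 2,000 HepG2 cells/well, MEM/10% FBS, overnight 37 C. Dosing: compound vs DMSO. Incubation: 1 hr, 37 C, 5% CO2. Read: fluorescence 540 ex/590 em, Rose Bengal sodium as red reference.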

| SMILES | outcome | fluorescence, relative to Rose Bengal |
| --- | --- | --- |
| CN(C)CC[C@@H](c1ccc(Br)cc1)c1ccccn1 | inactive |  |
| O=C(O)/C=C/c1cnc[nH]1 | inactive |  |
| Cc1occc1S | inactive |  |
| O=c1[nH]cnc2ccccc12 | inactive |  |
| CCN(CC)CCOc1ccc2c(c1)C(=O)c1cc(OCCN(CC)CC)ccc1-2 | inactive |  |
| CC(=O)OCCc1ccccc1 | inactive |  |
| CCCCCCCCCCCCC(=O)O | inactive |  |
| Oc1ccc(Cc2ccccc2)cc1 | inactive |  |
| NC1CCN(c2nc3c(cc2F)c(=O)c(C(=O)O)cn3-c2ccc(F)cc2F)C1 (configuration not stated) | inactive |  |
| CC(C)c1ccc2c(C(C)C)cc(C(C)C)c(S(=O)(=O)O)c2c1 | inactive |  |
| CCN1CCC[C@H]1CNC(=O)c1c(OC)ccc(Br)c1OC | inactive |  |
| O=CNc1ccccc1 | inactive |  |
| Cc1cccc(Oc2ccccc2)c1 | inactive |  |
| O=C(O)[C@@H]1[C@H]2C[C@H]3c4[nH]c5ccccc5c4CCN3C[C@@H]2CC[C@@H]1O |  | 0.127% [at 18.6 µM] |
| O=C(O)Cc1cc(I)c(Oc2ccc(O)c(I)c2)c(I)c1 | inactive |  |
| O=c1c2ccccc2nnn1CCl | inactive |  |
| O=C(NN1CCCC1)NS(=O)(=O)c1ccc(Cl)cc1 | inactive |  |

| SMILES | outcome | fluorescence, relative to Rose Bengal |
| --- | --- | --- |
| C[C@@H](C1=C(CCN(C)C)Cc2ccccc21)c1ccccn1 | inactive |  |
| CC(C)(C)c1ccc(OCC2CO2)cc1 (configuration not stated) | inactive |  |
| Cc1ccccn1 | inactive |  |
| CCOc1ccc(NC(=O)CC(C)=O)cc1 | inactive |  |
| CC(=O)/C=C/C1C(C)=CCCC1(C)C (configuration not stated) | inactive |  |
| CCCCOC(=O)/C=C\C(=O)OCCCC | inactive |  |
| N#CCCNCCC#N | inactive |  |
| CCCOc1ccc2nc(NC(=O)OC)[nH]c2c1 | inactive |  |
| O=C1c2cccc(O)c2C(=O)c2c(O)cc(CO)cc21 | inactive |  |
| CCOC(=O)C1=NN(c2ccccc2)C(=O)C1 | inactive |  |
| CC(=O)SCc1ccco1 | inactive |  |
| Cc1ccccc1N=Nc1ccc(N=Nc2c(O)ccc3ccccc23)c(C)c1 | inactive |  |
| CN(C(=O)CCCOc1ccc2[nH]c(=O)ccc2c1)C1CCCCC1 | inactive |  |
| CCN(CC)C(C)CN1c2ccccc2Sc2ccccc21 (configuration not stated) |  | 0.373% [at 18.6 µM] |
| Cc1ccc(C(=O)C(C)CN2CCCCC2)cc1 (configuration not stated) | inactive |  |
| O=C(O)Cn1c(C(=O)Nc2nc(-c3ccccc3Cl)cs2)cc2ccccc21 | inactive |  |

Test: qHTS assay to test for compound auto fluorescence at 535 nm (green) in HepG2 cells (AID 720675)
Settings: green autofluorescence 485/535 nm, 1 h; series mostly up to 91.3 µM

| SMILES | outcome | fluorescence, % of fluorescein control |
| --- | --- | --- |
| CN(C)CC[C@@H](c1ccc(Br)cc1)c1ccccn1 | inactive |  |
| O=C(O)/C=C/c1cnc[nH]1 | inactive |  |
| Cc1occc1S | inactive |  |
| CC(C)CCCCCCOC(=O)c1ccc(C(=O)OCCCCCCC(C)C)c(C(=O)OCCCCCCC(C)C)c1 | inactive |  |
| O=c1[nH]cnc2ccccc12 | inactive |  |
| CCN(CC)CCOc1ccc2c(c1)C(=O)c1cc(OCCN(CC)CC)ccc1-2 | inactive |  |
| CC(=O)OCCc1ccccc1 | inactive |  |
| O=C(O)COC(=O)Cc1ccccc1Nc1c(Cl)cccc1Cl |  | -0.151% [at 18.6 µM] |
| CCCCCCCCCCCCC(=O)O | inactive |  |
| Oc1ccc(Cc2ccccc2)cc1 | inactive |  |
| NC1CCN(c2nc3c(cc2F)c(=O)c(C(=O)O)cn3-c2ccc(F)cc2F)C1 (configuration not stated) | inactive |  |
| CC(C)c1ccc2c(C(C)C)cc(C(C)C)c(S(=O)(=O)O)c2c1 | inactive |  |
| CCN1CCC[C@H]1CNC(=O)c1c(OC)ccc(Br)c1OC | inactive |  |
| O=CNc1ccccc1 | inactive |  |
| Cc1cccc(Oc2ccccc2)c1 | inactive |  |
| O=C(O)[C@@H]1[C@H]2C[C@H]3c4[nH]c5ccccc5c4CCN3C[C@@H]2CC[C@@H]1O |  | 0.513% [at 18.6 µM] |
| O=C(O)Cc1cc(I)c(Oc2ccc(O)c(I)c2)c(I)c1 | inactive |  |
| O=c1c2ccccc2nnn1CCl | inactive |  |
| O=C(NN1CCCC1)NS(=O)(=O)c1ccc(Cl)cc1 | inactive |  |

| SMILES | outcome | fluorescence, % of fluorescein control |
| --- | --- | --- |
| C[C@@H](C1=C(CCN(C)C)Cc2ccccc21)c1ccccn1 | inactive |  |
| CC(=O)N(O)CCCCCNC(=O)CCC(=O)N(O)CCCCCNC(=O)CCC(=O)N(O)CCCCCN |  | -0.0519% [at 18.6 µM] |
| CCN(CC)CCOC(=O)C1(c2ccccc2)CCCC1 | inactive |  |
| CC(C)(C)c1ccc(OCC2CO2)cc1 (configuration not stated) | inactive |  |
| COc1cc(C(C)(C)C)c(O)c(C(C)(C)C)c1 | inactive |  |
| Cc1ccccn1 | inactive |  |
| CCOc1ccc(NC(=O)CC(C)=O)cc1 | inactive |  |
| CC(=O)/C=C/C1C(C)=CCCC1(C)C (configuration not stated) | inactive |  |
| CCCCOC(=O)/C=C\C(=O)OCCCC | inactive |  |
| N#CCCNCCC#N | inactive |  |
| CCCOc1ccc2nc(NC(=O)OC)[nH]c2c1 | inactive |  |
| O=C1c2cccc(O)c2C(=O)c2c(O)cc(CO)cc21 | inactive |  |
| CCOC(=O)C1=NN(c2ccccc2)C(=O)C1 | inactive |  |
| CC(=O)SCc1ccco1 | inactive |  |
| Cc1ccccc1N=Nc1ccc(N=Nc2c(O)ccc3ccccc23)c(C)c1 | inactive |  |
| CN(C(=O)CCCOc1ccc2[nH]c(=O)ccc2c1)C1CCCCC1 | inactive |  |
| CCN(CC)C(C)CN1c2ccccc2Sc2ccccc21 (configuration not stated) |  | 0.0339% [at 18.6 µM] |
| Cc1ccc(C(=O)C(C)CN2CCCCC2)cc1 (configuration not stated) | inactive |  |
| O=C(O)Cn1c(C(=O)Nc2nc(-c3ccccc3Cl)cs2)cc2ccccc21 | inactive |  |
